In experiment [1] the test system is MILI (PIWIL2) piRISC loaded with L1MC piRNA (26 nt). Briefly: pre-steady-state target cleavage rate (min^-1); guide: L1MC piRNA 5'p-UAACUAAAUACUAUGCAAGCUGUAGG; higher = faster piRNA-guided slicing of the target. In short, it runs like this:
(§1)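 Sequencing of uncleaved targets, normalised to depth and to weakly complementary targets, was the readout of this Cleave-'n-Seq assay. A transcribed, DNA-blocked target RNA library (0.1 nM) was mixed with 1 nM active affinity-purified piRISC carrying one synthetic guide, with or without 500 nM GTSF1 partner protein, in HEPES–potassium acetate buffer at 33 °C for 0–8 or 0–960 min. Three trials were pooled, k3 was capped at 0.0001 min^-1, and a burst-and-steady-state fit gave the pre-steady-state cleavage rate.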

Experiment [2] deals with EfPiwi piRISC loaded with L1MC piRNA (26 nt). As to the kind of experiment: pre-steady-state target cleavage rate (min^-1); auxiliary factor: 500 nM Ephydatia muelleri Gtsf1; guide: L1MC piRNA 5'p-UAACUAAAUACUAUGCAAGCUGUAGG; MIWI and MILI are mouse PIWI proteins and EfPiwi is from a freshwater sponge; tags in brackets are library labels; higher = faster piRNA-guided slicing of the target. In short, it runs like this: as §1
Where [3] appears, read: auxiliary factor: 500 nM mouse GTSF1.
Setting [4] is: auxiliary factor: none (no GTSF1).

± gives the standard deviation.

We go through 17 sequences from the supplement of paper PMC10338343.

Take UCCUGCUACAGGAAGCAUAGUAUUUAGUUA: the figures for the “pre-steady-state target cleavage rate” value in experiment [1] (setting [3]), in experiment [1] (setting [4]) and in experiment [2] were 0.282 ± 0.014, 0.00969 ± 0.0027 and 0.0127 ± 0.0035, respectively.
For UCCUGGAUGUCCUUGCAUAUUAUUUAGUUA, in that order: 0.038 ± 0.011, 0.0028 ± 0.0027 and 0.00283 ± 0.0025.
For UCCUGGAUGAGCUGCAUAGUAUUUAGUUA, in that order: 0.101 ± 0.013, 0.00501 ± 0.0028 and 0.00786 ± 0.0028.
In the case of UCCUGGAUCAGCUUGCAUUGUAAUUAGUUA, the figures for the “pre-steady-state target cleavage rate” value in experiment [1] (setting [3]), in experiment [1] (setting [4]) and in experiment [2] were 0.097 ± 0.011, 0.00466 ± 0.0022 and 0.00179 ± 0.0017, respectively.
For UCCUCCUACUCGUUGCAUAGUAUUUAGUUA, in that order: 0.211 ± 0.018, 0.00864 ± 0.002 and 0.101 ± 0.025.
For UCCUGGUACAGCUUGCAUAGUAUUUAUUUA, in that order: 0.166 ± 0.037, 0.0109 ± 0.0041 and 0.00732 ± 0.0063.
As for UCCUGCUUCAGCUUGCAUAGUAUUUAGAUA, the “pre-steady-state target cleavage rate” value in experiment [1] (setting [3]) was found to be 0.165 ± 0.025; in experiment [1] (setting [4]), 0.00373 ± 0.002; in experiment [2] it was 0.00521 ± 0.0024.
On to UCCUGGUUCACCUUGCAUAGUAUUUAGUUA, for which the results for the “pre-steady-state target cleavage rate” value in experiment [1] (setting [3]), in experiment [1] (setting [4]) and in experiment [2] were 0.128 ± 0.022, 0.00513 ± 0.0027 and 0.0052 ± 0.0033, respectively.
The corresponding values for UCCUGGAACGGCUUGCAUAGUAUUUAGUUA are 0.259 ± 0.017, 0.0129 ± 0.0024 and 0.0243 ± 0.0075.
For UCCUGGUACACGCUUGCAUAGUAUUUAGUUA, in that order: 0.167 ± 0.046, 0.0158 ± 0.0071 and 0.00613 ± 0.0031.
As to UCCUGCUACAGCUUGGUUAGUAUUUAGUUA, the “pre-steady-state target cleavage rate” value in experiment [1] (setting [3]) was 0.262 ± 0.015; in experiment [1] (setting [4]), 0.0061 ± 0.002; in experiment [2], 0.0105 ± 0.0033.
Consider UCCUCCUACACGUUGCAUAGUAUUUAGUUA, for which the results for the “pre-steady-state target cleavage rate” value in experiment [1] (setting [3]), in experiment [1] (setting [4]) and in experiment [2] were 0.321 ± 0.021, 0.00729 ± 0.0026 and 0.136 ± 0.035, respectively.
As for UCCUGGAUGUGCUUGCAUAGUAUUGUAGUUA, the “pre-steady-state target cleavage rate” value in experiment [1] (setting [3]) amounted to 0.0838 ± 0.018; in experiment [1] (setting [4]) it was 0.0048 ± 0.0032; in experiment [2], 0.00579 ± 0.0041.
For UCCUGGUACAGCUUGCAUAGUAUAUUGUUA, in that order: 0.146 ± 0.042, 0.00411 ± 0.0035 and 0.00333 ± 0.0026.
For UCCUGCUACAGCUUGCUUAGUAUUUAGUUA, in that order: 0.248 ± 0.013, 0.00684 ± 0.0021 and 0.0201 ± 0.0068.
Turning to UCCUCCUACAGCUUGCAUUGUAUAUAGUUA, the “pre-steady-state target cleavage rate” value is 0.177 ± 0.018 in experiment [1] (setting [3]), 0.00393 ± 0.0025 in experiment [1] (setting [4]) and 0.00608 ± 0.0036 in experiment [2].
For the sequence UCCUGGAUCUGCUUGCAUAGUAUUUAGUUA, the “pre-steady-state target cleavage rate” value in experiment [1] (setting [3]) was found to be 0.229 ± 0.016; in experiment [1] (setting [4]), 0.00944 ± 0.002; in experiment [2] it was 0.116 ± 0.023.
